Several values for one entry are separate records, joined by “and”; a condition that tells them apart may be missing. Equal entries are not always repeated. Compounds without any hit were thinned out: in the full panel of roughly 83,000, 20% have a hit.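 Results are percent growth after 48 hours of single-concentration exposure. 100 means growth as in untreated cells, lower positive values show inhibition; negative values down to -100 show cell death.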 Activity calls are given as the source filed them. How the source made its calls: active means growth percent below 10; inactive means the rest.
tested on: NCI/ADR-RES ovarian; assay: NCI-60 one-dose screen, 48 h (100 = growth as untreated, 0 = no growth, -100 = all killed); settings: 10 µM unless noted

Q: How did the growth turn out when `O=C(/C=C/Nc1ccc(S(=O)(=O)Nc2ncccn2)cc1)c1ccc(N=Cc2c(O)[nH]c3ccccc23)cc1` was run?
A: 110% (inactive)

Q: How did the growth turn out when `CCCCCN1C(=O)/C(=c2\sc3n(c2=O)C2C(NN=3)N(CC)C(=O)N2CC)c2cccc(C)c21` (stereo not given) was run?
A: 30.7% (inactive)

Q: How did the growth turn out when `C#C[C@]1(O)CC[C@H]2[C@@H]3CC=C4c5sc(Nc6ncccc6C)nc5CC[C@]4(C)[C@H]3CC[C@@]21C` was run?
A: 28.1% (inactive)

Q: With `O=C1CSC(c2cn(-c3ccccc3)nc2-c2ccc(Cl)cc2)N1c1ccccc1` (stereo not given) as the compound, how does the growth read?
A: 104% (inactive)

Q: With `CC(=O)Nc1ccccc1-c1nc2ccccc2s1` as the compound, how does the growth read?
A: 98.5% (inactive)

Q: With `O=C(/C=C/c1cccc(Br)c1)c1cccc(OCCCCOc2cccc(C(=O)/C=C/c3cccc(Br)c3)c2)c1` as the compound, how does the growth read?
A: 106% (inactive)

Q: For `C/C(=C(\c1ccc(O)cc1)c1ccc(OCCN2CCCCCC2)cc1)c1ccc(Cl)cc1`, which growth is on record?
A: -72.7% (active)

Q: `Clc1ccc(CSc2nnc(-c3ccc(Cl)cc3)n2-c2ccccc2)cc1` was tested. Which growth did it give?
A: 54.2% (inactive)

Q: With `O=C(CCCCCCNC(=O)C(O)(O)C(F)(F)F)Nc1nc2ccccc2s1` as the compound, how does the growth read?
A: 1.87% (active)

Q: `CC(C)NC(=O)c1cc(-c2ccc(NC(=O)Nc3ccc(F)c(C(F)(F)F)c3)cc2)nc2cccnc12` was tested. Which growth did it give?
A: 98.2% (inactive)

Q: For `COc1ccc(-c2cnc(NC(=O)CCCCCCNC(=O)C(O)(O)C(F)(F)F)s2)cc1`, which growth is on record?
A: -2.38% (active)

Q: Which growth does the source give for `C/C=C/CC(C)C(O)[C@H](NC(=O)[C@@H]1CCCN1C(=O)[C@](C)(CC)NC(=O)CCCCCCCCC)C(=O)N[C@@](C)(CC)C(=O)N[C@@H](CCC(N)=O)C(=O)N[C@H](CCC(N)=O)C(=O)NC(C)(C)C(=O)NC(C)(C)C(=O)N[C@@H](CCC(N)=O)C(=O)N[C@H](CC(C)C)C(=O)N[C@H](CO)CC(C)C` (stereo not given in full) here?
A: 71.4% (inactive) and -70.3% (active)

Q: How did the growth turn out when `CC1CC(=O)C2=C(C1)Nc1ccc(Br)cc1CC2c1c[nH]c2ccc(Br)cc12` (stereo not given) was run?
A: 26.6% (inactive)

Q: How did the growth turn out when `CC(C)(C)Nc1nc2c(OCCc3ccccc3)cccn2c1-c1cccc(Oc2ccccc2)c1` was run?
A: 7.94% (active)

Q: With `CCCC/C(=C\c1ccc(O)c(O)c1)C(=O)NC(Cc1ccccc1)C(=O)C(=O)NCCc1ccc(OC)cc1` (stereo not given) as the compound, how does the growth read?
A: 101% (inactive)

Q: How did the growth turn out when `COC(=O)c1cccc(NC2=C(Cl)C(=O)c3nc(C)ccc3C2=O)c1` was run?
A: 89.7% (inactive)

Q: Which growth does the source give for `NC1CC2(CCN(c3cnc(C(=O)Nc4cc(F)cc5cccnc45)cn3)CC2)C1` here?
A: 89.2% (inactive)

Q: How did the growth turn out when `COC(=O)c1ccc(NC2=C(Cl)C(=O)c3nc(C)ccc3C2=O)cc1` was run?
A: 19.7% (inactive)

Q: Which growth does the source give for `CC(Nc1c(C#N)cnc2ccc(-c3cncc(-c4n[nH]c(=O)o4)c3)cc12)c1ccccc1` (stereo not given) here?
A: 67.7% (inactive)

Q: For `CC(=O)OC[C@]12CC[C@@H](C(=O)/C=C/c3cccnc3)[C@@H]1[C@H]1CC[C@@H]3[C@@]4(C)CC[C@H](OC(C)=O)C(C)(C)[C@@H]4CC[C@@]3(C)[C@]1(C)CC2`, which growth is on record?
A: -14.2% (active)

Q: Which growth does the source give for `CC(O)c1cccc(/C(N)=N/C(N)=N/c2nc3ccccc3s2)c1` (stereo not given) here?
A: 95.6% (inactive)

Q: How did the growth turn out when `CC(C)=CCC[C@](C)(O)[C@H]1CC[C@]2(C)[C@@H]1CC[C@@H]1[C@@]3(C)CC[C@H](N)C(C)(C)[C@@H]3CC[C@]12C` was run?
A: 88.9% (inactive)

Q: With `Cc1ccc2c(n1)C(=O)C(Cl)=C(Nc1cccc(C)c1C)C2=O` as the compound, how does the growth read?
A: -5.45% (active)

Q: With `C[C@]12CC[C@H]3[C@@H](CC=C4C[C@@H](O)CC[C@@]43C)[C@@H]1CC[C@@H]2[C@](C)(O)CCc1cccnc1` as the compound, how does the growth read?
A: 65.9% (inactive)

Q: Which growth does the source give for `CN1CCN(c2ccc(Nc3nc(NCCCNS(=O)(=O)c4ccc(C(F)(F)F)cc4)c4sccc4n3)cc2)CC1` here?
A: -2.63% (active)

Q: `Cc1ccc2c(n1)C(=O)C(Cl)=C(Nc1cccc(C(F)(F)F)c1)C2=O` was tested. Which growth did it give?
A: 93.3% (inactive)

Q: Which growth does the source give for `O=C(CN1CCN(c2cc(=O)[nH]c3ccc(F)cc23)CC1)N(c1ccccc1)c1ccccc1` here?
A: 102% (inactive)

Q: How did the growth turn out when `Cc1[nH]c(C(=O)Nc2ccc(C(N)=O)cc2N2CCOC(C)C2)c(Cl)c1Cl` (stereo not given) was run?
A: 93.7% (inactive)

Q: `CC1(C)CC[C@]2(C(=O)O)CC[C@]3(C)C(=CC[C@@H]4[C@@]5(C)CC[C@H](NOCCCN)C(C)(C)[C@@H]5CC[C@]43C)[C@@H]2C1` was tested. Which growth did it give?
A: 99.4% (inactive)

Q: How did the growth turn out when `Cc1ccc2c(n1)C(=O)C(Cl)=C(Nc1ccc(C#N)cc1)C2=O` was run?
A: 98% (inactive)

Q: Which growth does the source give for `CC(=O)Nc1nc(C)c(-c2csc(Nc3ccccc3)n2)s1` here?
A: 35.9% (inactive)

Q: With `O=C(/C=C/c1cccc(F)c1)c1cccc(OCCCCOc2cccc(C(=O)/C=C/c3cccc(F)c3)c2)c1` as the compound, how does the growth read?
A: 106% (inactive)

Q: `O=S(=O)(NCCCNc1nccc(-c2[nH]c(-c3ccccc3)nc2-c2ccc(F)c(O)c2)n1)c1ccc(C(F)(F)F)cc1` was tested. Which growth did it give?
A: 89% (inactive)

Q: Which growth does the source give for `O=C(CCCCCCNC(=O)C(O)(O)C(F)(F)F)Nc1ncc(-c2ccccc2)s1` here?
A: 2.08% (active)

Q: `CN(C)c1ccc(/C=N/Nc2nc(N/N=C/c3ccc(N(C)C)cc3)nc(N3CCCCC3)n2)cc1` was tested. Which growth did it give?
A: 58.3% (inactive)

Q: For `NC1[C@H]2CN(c3cnc(C(=O)Nc4cc(F)cc5cccnc45)cn3)C[C@@H]12` (stereo not given in full), which growth is on record?
A: 85.3% (inactive)

Q: How did the growth turn out when `Clc1cccc(/C=N/Nc2nc(N/N=C/c3cccc(Cl)c3)nc(N3CCCCC3)n2)c1` was run?
A: 95.2% (inactive)

Q: For `CC(Nc1ncnc2ccc(-c3cnc4cnccn34)cc12)c1ccccc1` (stereo not given), which growth is on record?
A: 52.6% (inactive)

Q: How did the growth turn out when `CN1CCN(c2ccc(Nc3nc(NCCNC(=O)c4ccccc4)c4sccc4n3)cc2)CC1` was run?
A: 91.7% (inactive)

Q: Which growth does the source give for `O=C(CSc1nc2ccccc2c(=O)n1-c1ccccc1)N/N=C/c1ccc(Oc2ccc(Cl)cc2)cc1` here?
A: 52.7% (inactive)
